# ChEMBL document CHEMBL4513216, “Probing the Open Global Health Chemical Diversity Library for Multistage-Active Starting Points for Next-Generation Antimalarials” (ACS Infect Dis, 2020)
# The campaign covered roughly 69,000 compounds. About 8,600 (12%) showed an effect of 50% or more. For the sample, strong results were picked, then their nearest neighbours and some compounds at random.
# Test system: Plasmodium berghei
# Assay: Screen against P. berghei liver stage (PbLuc), transformed with Luciferase, at 10uM
# Assay type: functional, HepG2
# Details: tested at 10 uM
row,Structure (SMILES),INHIBITION
1,CCc1nnc(C(C)N2CCc3cncnc3C2)o1 (configuration not stated),2.43%
2,COc1ccc(C)cc1C(=O)N1C[C@@H](CN(C)CCO)[C@@H](CO)C1,56.9%
3,Cc1nccc(CNc2cc(N3CCCC3CO)ncn2)n1 (configuration not stated),-0.219%
4,O=C(NCC(c1ccccc1)N1CCOCC1)Nc1cn[nH]c1 (configuration not stated),-113%
5,CCC(C)NC(=O)c1cc(S(=O)(=O)N(C)C)c(C)s1 (configuration not stated),19.5%
6,Cc1cncc(Oc2ccc(CN)cc2)n1,60.5%
7,O=C(c1ccncc1)N1CCOC2(CCCN(c3nncs3)C2)C1 (configuration not stated),58.4%
8,Cc1ccc(CN(CCCN(C)C)Cc2cnc(N(C)C)nc2)o1,15.395%
9,CCc1nnc2n1CCN(C(=O)CCc1ccc3c(c1)OCO3)C2,37.4%
10,CN(C)c1ncc(I)c(C2CCCN2S(C)(=O)=O)n1 (configuration not stated),7.19%
11,CCN(CCO)C(=O)C1CCC(=O)N(CCc2cccc(F)c2)C1 (configuration not stated),43.7%
12,Cn1ncc2c(NCCC34CCCN3CCC4)nc(C3CCCC3)nc21,-12.2%
13,Cc1ccccc1SC1CCN(C(=O)C2CNC(=O)N2)CC1 (configuration not stated),12.8%
14,CC(=O)NC1CCCN(c2nc3ccccc3cc2CO)C1 (configuration not stated),66.5%
15,Cc1ncsc1CN1CCC2(CC1)CC(=O)N(Cc1ccc(Cl)cc1)C2,-16%
16,O=C(CCc1nc2cc(Br)cnc2[nH]1)NCCCn1ccnc1,-7.28%
17,CCC(Nc1nc(C2CCCC2)nc2c1cnn2C)c1ccncc1 (configuration not stated),50.8%
18,CC(=O)N1CCCC(C(=O)N2CCN(c3cnn(C)c(=O)c3)CC2)C1 (configuration not stated),16.6%
19,CC(C)C(C)NC(=O)Nc1cccc(OCC#N)c1 (configuration not stated),-16%
20,CCS(=O)(=O)CC(=O)NC(c1ccccc1)C1CCCCC1 (configuration not stated),-5.53%
21,O=C(NCc1cccnc1)NCC(O)c1ccccc1C(F)(F)F (configuration not stated),16.8%
22,Cc1nnc(CN(C)C2CCN(Cc3nc4ccccc4n3C)C2)o1 (configuration not stated),-25.8%

row,Structure (SMILES),INHIBITION
1,CCC(CO)NCc1ccc(-c2ccc(Br)cc2)o1 (configuration not stated),-11.6%
2,CS(=O)(=O)NCC1CCCN(C(=O)CCCc2ccccc2)C1 (configuration not stated),-0.18%
3,COc1c(CNCc2ccc(N(C)C)nc2)c(C)nn1C,11.25%
4,O=C(NCCc1cc(F)ccc1F)NCC(O)C1CC1 (configuration not stated),14.9%
5,CC(C)N(CCO)C(=O)C1CCC(=O)N(CCc2ccc(Cl)cc2)C1 (configuration not stated),26.6%
6,O=S(=O)(N1CCOCC1)N1CCC(Oc2cnccn2)CC1,32.8%
7,Cc1cc(C(=O)N2CC[C@@H]3CO[C@@H](CN4CCCC4)[C@@H]3C2)no1,23.3%
8,CC(C)=CCN1CCN(CCCOc2ccccc2)[C@H]2CS(=O)(=O)C[C@H]21,-25.7%
9,Cc1ccc2c(n1)N(CCN(C)C)CCN(C(=O)c1ccco1)C2,54.4%
10,O=C(NCc1cccnc1N1CCCCC1)c1ccc2[nH]nnc2c1,17.5%
11,c1ccc(Cc2nc(CNC3CCC4(CCNCC4)CC3)no2)cc1,53.7%
12,CS(=O)(=O)NCc1cncc2c1CCN(CC1CCOC1)C2 (configuration not stated),53.4%
13,COc1cc(OCC(=O)NCCc2ccccc2)cc(OC)c1OC,-13.2%
14,O=C(CCc1nccs1)N1CCN(c2nccs2)CC1,-2.19%
15,O=C1COC2(CCN(c3cccc(F)c3)CC2)CN1Cc1ccccn1,42.3%
16,CN(C1CCN(c2ccccn2)CC1)S(=O)(=O)c1ccccc1F,21.5%
17,OC1(Cn2ccc3ncccc32)CCN(Cc2cccnc2)CC1,35.2%
18,N#Cc1cnn(-c2ccc(C(=O)N(C3CCCCC3)C3CC3)cc2)c1N,17.5%
19,O=C(c1ccc[nH]1)N1CCn2cc(Cn3cccn3)nc2C1,74.2%
20,O=C(c1ccccc1)N1CCC2(CC1)CC(Oc1ccccc1)CO2 (configuration not stated),52%
21,CCC(=O)N1CCC2(CC1)COc1ccccc1S(=O)(=O)N(C)C2,-0.182%
22,CCS(=O)(=O)N(C)CC(=O)Nc1ccc(Br)cn1,6.81%

row,Structure (SMILES),INHIBITION
1,COC1COC2(CCN(Cc3ccc(Cl)cc3)CC2)C1 (configuration not stated),19.5%
2,Cc1nc(C(=O)N2CCOC(Cc3ccccc3)C2)co1 (configuration not stated),-48.5%
3,O=S1(=O)NC[C@H]2CCN(Cc3ccccc3)CC[C@H]21,12.7%
4,CC(C)n1ncc2c1NC(=O)CSC2C(F)(F)F (configuration not stated),-38%
5,CCCN(Cc1cccc(OCCO)c1)Cc1ccccc1OC,25%
6,NC(=O)NCC(=O)N1CCCC(c2nccn2CC2CCC2)C1 (configuration not stated),17.5%
7,NC(=O)C1CCCN1Cc1cccc(NC(=O)c2ccsc2)c1 (configuration not stated),-18.4%
8,CN(C)Cc1cn(-c2ccccc2C(=O)NCC2CCCCN2C)cn1 (configuration not stated),29.95%
9,CN(C)c1cc(CNC(=O)c2ccc(Br)cc2F)ccn1,16.8%
10,CN(CC(N)=O)CC1(c2ccc(Br)cc2)CC1,-28.4%
11,CCn1cc(NC(=O)NCC(c2ccc(OC)cc2)N(C)C)cn1 (configuration not stated),34.85%
12,COCCN(C)C[C@@H]1CN(C(=O)c2ccc(O)c(Cl)c2)C[C@@H]1CO,46.1%
13,COCCC(=O)NCCn1nc(C2CCNC2)c2cccnc21 (configuration not stated),5.11%
14,Cc1noc([C@@H]2CC[C@@H]3[C@@H](CCN3S(=O)(=O)c3cccnc3)O2)n1,-2.53%
15,Cc1cc(C(=O)N2CC[C@]3(C[C@@H](OCc4ccccn4)CO3)C2)c(C)o1,43.9%
16,COCC(=O)N1CCC2(COCc3cnc(NCc4ccco4)nc32)C1 (configuration not stated),24.3%
17,Cc1cc(C(=O)N2C[C@H](C(C)C)[C@@H](N(C)C)C2)cs1,47.2%
18,Cc1ccc(C)c2c(C)c(C(=O)NCCCn3ccnn3)[nH]c12,47.2%
19,CSCc1cccc(S(=O)(=O)N2CCCCCC2)c1,2.69%
20,COC1COC2(CCN(C(=O)c3cscn3)CC2)C1 (configuration not stated),53.9%
21,CSC(C)Cc1c(-c2ccccc2)ncn1CCCNc1cccnc1 (configuration not stated),82.5%
22,CCc1cn[nH]c1C1CCN(c2cc(C)c3cccc(OC)c3n2)CC1,42.7%

row,Structure (SMILES),INHIBITION
1,O=C1N(Cc2ccc(F)c(F)c2)CCCC12CCN(C1CCCCC1)C2 (configuration not stated),81.7%
2,CC(C)c1noc(CNC2CCCN(Cc3noc(C4CC4)n3)C2)n1 (configuration not stated),-42.1%
3,Cc1cnn(CC2CN(Cc3nnc(C(C)C)o3)CCO2)c1 (configuration not stated),30.6%
4,OCC1CCCN1c1cc(NCc2cccnc2)ncn1 (configuration not stated),-7.35%
5,CCN1CCN(Cc2nc(Cc3ccccc3)n[nH]2)CC1,-7.17%
6,CN(Cc1ccccc1)c1ncccc1CNC1CCSCC1,51.8%
7,Cc1cccc(C2(CNC(=O)c3ccnc(N(C)C)c3)CCOCC2)c1,13.5%
8,CSc1nc(N)c2c(n1)N=C1COC(=O)C1C2c1cccc(Cl)c1 (configuration not stated),15.9%
9,CC(C)C[C@H](N)COc1cccc(F)c1Oc1ccc(Cl)cc1,87.9%
10,O=C(NC1CC2(CCN(CCO)CC2)Oc2ccccc21)c1csnn1 (configuration not stated),34.9%
11,COc1ccc(C(=O)N(CCC#N)Cc2ccccn2)cc1,-1.37%
12,COc1cccc(OCC(=O)NS(=O)(=O)c2ccc(Br)s2)c1,17.5%
13,O=C(NCCOc1ccc2c(c1)OCO2)N1CCC1,23.4%
14,CCN1CCC2(CCN(c3ncccn3)CC2)C1=O,-12.2%
15,O=C(NCc1ccncc1)c1nc2c(o1)CN(C(=O)c1cccnc1)C2,29%
16,COCCOCC(=O)N1C[C@@H]2CC[C@H](Oc3cccc(F)c3)[C@@H]2C1,-71.9%
17,COCCN1C[C@@H]2CC[C@H]1CN(Cc1nc3ccccc3n1C)C2,-35%
18,Cc1ccc(CN2Cc3nnn(C)c3C(COCCN(C)C)C2)s1 (configuration not stated),10%
19,Cc1noc(C(C)SCc2ccccn2)n1 (configuration not stated),14.3%
20,Cc1ccc(OCCN(C)C(=O)CCCN2CCCC2=O)c(C)c1,-12.6%
21,Cc1cnn(CCNCc2csc(-c3ncccn3)n2)c1,27.95%
22,CCOc1ccc(C(F)(F)F)cc1NCc1cc(C)on1,64.7%

row,Structure (SMILES),INHIBITION
1,COc1ccc(CC2CN(C3CCSCC3)CCO2)cc1 (configuration not stated),35.4%
2,CCOCCN1CCN(CC(=O)N2CCCC2)CC1CC (configuration not stated),31.9%
3,CN(Cc1cnn(C)c1)C(=O)c1cc(C(F)(F)F)n(C)n1,36.6%
4,Cc1cnn(CC2CCCN2CC(=O)NCc2ccccn2)c1 (configuration not stated),-28.9%
5,CC(C)(O)CN1CCN(C(=O)COCC2CC2)CC1,-38.8%
6,CC(OCC1CC1)C(=O)Nc1ncccc1I (configuration not stated),50.4%
7,Cc1oc(C(=O)O)cc1S(=O)(=O)Nc1ccc(Br)cc1Cl,-18.8%
8,CNC(=O)[C@@]12CCO[C@@H]1CCN(S(=O)(=O)c1cc(C)cc(C)c1)C2,54.4%
9,CC(C)CNC(=O)[C@H]1C[C@H]2CN(C(=O)NCCc3ccccc3)C[C@@H]1O2,20.5%
10,c1ccc(CN2CCc3ncnc(C4CCOC4)c3CC2)nc1 (configuration not stated),33%
11,COc1cc(C)nc(N2CCN(C(=O)c3ccoc3C)CC2)n1,11.9%
12,O=C(NCCCc1ccccn1)c1cn(CCN2CCNCC2)nn1,-37.8%
13,O=C(CCn1c(C(F)(F)F)cc2cccnc21)NC1CCCC1,8.72%
14,CCn1c(C)cc(C(=O)N2CCC(Nc3ccc(C)nn3)CC2)c1C,32.9%
15,Cc1nc(C2CCCN2Cc2ccc(S(=O)(=O)N(C)C)o2)no1 (configuration not stated),22.3%
16,COc1cccc(S(=O)(=O)NC(=O)C2CC(c3ccccc3)=NO2)c1 (configuration not stated),-24.7%
17,CS(=O)(=O)N1CCC2(CC1)c1ccccc1[C@@H](N1CCSCC1)[C@@H]2O,24.4%
18,CC(C)NC(=O)C1CCc2nnc(CNC(=O)c3cccnc3)n21 (configuration not stated),-57.8%
19,CC(C)(C)OC(=O)N1CCC[C@H](NCc2cc[nH]c2)C1,49.5%
